Laboratory results as given in the supplement of paper PMC6411743.
± gives the standard deviation of the averaged measurements. The full data set covers some 5,400 targets. This sample favours those with the largest changes.

Compound: Nc1nc2c(ncn2[C@@H]2O[C@H](COP(=O)(O)OP(=O)(O)OP(=O)(O)O)[C@@H](O)[C@H]2O)c(=O)[nH]1 [guanosine triphosphate]
Assay: NP40-soluble protein abundance relative to vehicle (solubility fold change) (ratio); higher = more soluble protein in presence of GTP
Procedure, shortened: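 Data come from three independent experiments in which Dounce-homogenised Jurkat crude lysate was treated at eight concentrations from 0.1 to 10 mM. Treatment ran 10 min at room temperature and then 3 min at 37 °C, after which 0.8% NP40 and benzonase were added for 60 min at 4 °C before ultracentrifugation. The supernatant underwent TMT labelling and LC-MS/MS, and vsn-normalised intensities were expressed as fold change against the detergent-processed vehicle in each replicate.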

UniProt P54577, sequence (P54577 whole entry): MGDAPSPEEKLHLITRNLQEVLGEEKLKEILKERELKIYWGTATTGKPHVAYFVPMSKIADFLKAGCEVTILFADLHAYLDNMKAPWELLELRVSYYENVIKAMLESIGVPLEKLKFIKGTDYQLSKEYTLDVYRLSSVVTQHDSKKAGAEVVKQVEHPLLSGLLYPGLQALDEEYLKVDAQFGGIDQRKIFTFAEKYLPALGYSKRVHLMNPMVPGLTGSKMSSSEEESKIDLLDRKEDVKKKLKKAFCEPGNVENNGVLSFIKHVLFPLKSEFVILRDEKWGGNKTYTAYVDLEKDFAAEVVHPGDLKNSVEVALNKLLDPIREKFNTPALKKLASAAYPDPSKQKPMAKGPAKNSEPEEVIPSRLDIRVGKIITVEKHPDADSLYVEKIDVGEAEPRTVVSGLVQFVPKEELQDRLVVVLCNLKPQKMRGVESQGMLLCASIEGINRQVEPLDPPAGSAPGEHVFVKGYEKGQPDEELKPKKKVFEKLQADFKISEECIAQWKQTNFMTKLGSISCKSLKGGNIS
UniProt O96008, sequence (O96008 whole entry): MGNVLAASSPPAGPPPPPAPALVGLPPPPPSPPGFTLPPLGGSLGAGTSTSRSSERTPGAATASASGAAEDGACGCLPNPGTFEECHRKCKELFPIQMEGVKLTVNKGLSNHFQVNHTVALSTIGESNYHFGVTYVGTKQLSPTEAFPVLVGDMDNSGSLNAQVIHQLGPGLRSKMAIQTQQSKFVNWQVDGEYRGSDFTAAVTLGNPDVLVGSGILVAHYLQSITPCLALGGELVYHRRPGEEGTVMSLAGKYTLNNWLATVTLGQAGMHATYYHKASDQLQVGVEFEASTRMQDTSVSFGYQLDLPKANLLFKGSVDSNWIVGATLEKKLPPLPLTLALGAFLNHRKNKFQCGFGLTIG
UniProt O43665, sequence (O43665 whole entry): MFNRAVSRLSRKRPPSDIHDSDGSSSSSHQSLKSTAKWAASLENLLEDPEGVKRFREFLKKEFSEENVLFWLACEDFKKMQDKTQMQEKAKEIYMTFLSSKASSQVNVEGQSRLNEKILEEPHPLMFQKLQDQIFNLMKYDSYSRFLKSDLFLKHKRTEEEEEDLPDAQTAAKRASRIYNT
UniProt P20339, sequence (P20339 whole entry): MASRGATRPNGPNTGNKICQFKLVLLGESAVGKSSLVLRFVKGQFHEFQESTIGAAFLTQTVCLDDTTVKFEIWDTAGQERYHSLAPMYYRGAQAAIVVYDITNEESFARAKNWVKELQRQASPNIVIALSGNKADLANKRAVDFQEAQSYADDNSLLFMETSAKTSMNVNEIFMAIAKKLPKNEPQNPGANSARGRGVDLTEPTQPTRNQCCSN
UniProt P09651, sequence (P09651 whole entry): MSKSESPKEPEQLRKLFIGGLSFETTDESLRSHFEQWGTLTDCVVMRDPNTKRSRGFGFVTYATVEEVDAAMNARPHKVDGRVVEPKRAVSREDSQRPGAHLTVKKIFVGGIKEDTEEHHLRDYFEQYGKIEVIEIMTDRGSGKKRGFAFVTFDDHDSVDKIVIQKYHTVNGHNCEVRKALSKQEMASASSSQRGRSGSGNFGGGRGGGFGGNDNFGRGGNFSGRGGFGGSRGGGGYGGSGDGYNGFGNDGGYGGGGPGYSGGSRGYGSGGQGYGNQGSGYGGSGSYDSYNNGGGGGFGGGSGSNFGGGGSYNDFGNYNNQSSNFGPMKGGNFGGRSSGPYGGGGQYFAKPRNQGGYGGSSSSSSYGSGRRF
UniProt P18065, sequence (P18065 whole entry): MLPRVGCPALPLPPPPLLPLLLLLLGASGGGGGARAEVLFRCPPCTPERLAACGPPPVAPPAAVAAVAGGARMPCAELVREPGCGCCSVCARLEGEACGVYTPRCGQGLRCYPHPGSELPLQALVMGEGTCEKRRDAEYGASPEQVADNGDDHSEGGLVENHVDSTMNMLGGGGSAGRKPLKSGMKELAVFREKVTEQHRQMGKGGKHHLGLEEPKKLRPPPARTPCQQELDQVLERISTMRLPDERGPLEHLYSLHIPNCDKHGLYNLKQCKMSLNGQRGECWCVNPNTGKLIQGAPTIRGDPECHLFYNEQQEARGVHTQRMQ
UniProt P30405, sequence (P30405 whole entry): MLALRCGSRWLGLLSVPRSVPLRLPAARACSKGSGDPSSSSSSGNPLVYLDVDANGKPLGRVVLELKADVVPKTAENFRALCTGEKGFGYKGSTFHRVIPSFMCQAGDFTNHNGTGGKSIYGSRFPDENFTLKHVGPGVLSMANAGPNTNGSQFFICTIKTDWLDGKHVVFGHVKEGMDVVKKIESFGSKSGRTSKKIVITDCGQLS
UniProt P51114, sequence (P51114 whole entry): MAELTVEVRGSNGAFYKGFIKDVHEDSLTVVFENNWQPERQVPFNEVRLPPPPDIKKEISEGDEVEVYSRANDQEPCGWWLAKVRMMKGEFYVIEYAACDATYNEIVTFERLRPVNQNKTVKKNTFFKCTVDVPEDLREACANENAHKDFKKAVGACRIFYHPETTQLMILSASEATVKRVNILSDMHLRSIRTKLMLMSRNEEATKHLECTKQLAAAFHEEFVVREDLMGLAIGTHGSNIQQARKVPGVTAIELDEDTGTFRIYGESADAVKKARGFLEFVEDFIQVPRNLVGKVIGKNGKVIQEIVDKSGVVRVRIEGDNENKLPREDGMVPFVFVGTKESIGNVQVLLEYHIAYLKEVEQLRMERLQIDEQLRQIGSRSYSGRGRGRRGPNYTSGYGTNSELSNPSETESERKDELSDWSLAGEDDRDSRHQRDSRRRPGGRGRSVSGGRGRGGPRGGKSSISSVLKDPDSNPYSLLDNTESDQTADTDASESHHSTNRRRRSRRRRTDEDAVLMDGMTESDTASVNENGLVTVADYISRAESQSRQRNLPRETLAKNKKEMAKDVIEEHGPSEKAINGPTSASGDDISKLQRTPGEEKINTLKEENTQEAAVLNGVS
UniProt P10515, sequence (P10515 whole entry): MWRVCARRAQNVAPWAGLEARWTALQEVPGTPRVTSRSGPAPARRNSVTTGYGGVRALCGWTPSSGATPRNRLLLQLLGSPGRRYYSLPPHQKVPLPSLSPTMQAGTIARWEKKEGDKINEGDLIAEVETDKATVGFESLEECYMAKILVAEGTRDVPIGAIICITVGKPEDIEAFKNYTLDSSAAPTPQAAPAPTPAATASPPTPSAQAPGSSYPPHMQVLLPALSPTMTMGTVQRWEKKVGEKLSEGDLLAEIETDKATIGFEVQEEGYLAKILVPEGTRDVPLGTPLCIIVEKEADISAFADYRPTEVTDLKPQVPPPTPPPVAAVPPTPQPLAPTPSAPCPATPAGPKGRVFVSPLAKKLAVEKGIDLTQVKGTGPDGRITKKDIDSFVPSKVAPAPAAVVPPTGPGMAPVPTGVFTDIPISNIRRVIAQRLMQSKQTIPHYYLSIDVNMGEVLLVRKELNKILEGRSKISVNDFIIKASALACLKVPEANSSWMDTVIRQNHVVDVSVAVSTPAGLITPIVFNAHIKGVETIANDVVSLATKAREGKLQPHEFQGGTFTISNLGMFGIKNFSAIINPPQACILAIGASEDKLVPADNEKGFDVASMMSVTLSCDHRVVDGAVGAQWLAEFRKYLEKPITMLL
UniProt Q13227, sequence (Q13227 whole entry, one chain of several): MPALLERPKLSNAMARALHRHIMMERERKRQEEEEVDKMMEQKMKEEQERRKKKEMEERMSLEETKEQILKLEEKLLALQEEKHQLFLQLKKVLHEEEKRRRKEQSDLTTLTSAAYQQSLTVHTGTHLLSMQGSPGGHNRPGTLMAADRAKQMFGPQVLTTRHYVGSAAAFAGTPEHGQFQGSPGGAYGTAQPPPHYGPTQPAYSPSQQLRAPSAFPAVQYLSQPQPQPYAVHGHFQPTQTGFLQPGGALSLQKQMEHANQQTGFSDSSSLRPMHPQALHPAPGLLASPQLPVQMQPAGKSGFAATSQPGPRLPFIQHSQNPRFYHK
UniProt O43865, sequence (O43865 whole entry): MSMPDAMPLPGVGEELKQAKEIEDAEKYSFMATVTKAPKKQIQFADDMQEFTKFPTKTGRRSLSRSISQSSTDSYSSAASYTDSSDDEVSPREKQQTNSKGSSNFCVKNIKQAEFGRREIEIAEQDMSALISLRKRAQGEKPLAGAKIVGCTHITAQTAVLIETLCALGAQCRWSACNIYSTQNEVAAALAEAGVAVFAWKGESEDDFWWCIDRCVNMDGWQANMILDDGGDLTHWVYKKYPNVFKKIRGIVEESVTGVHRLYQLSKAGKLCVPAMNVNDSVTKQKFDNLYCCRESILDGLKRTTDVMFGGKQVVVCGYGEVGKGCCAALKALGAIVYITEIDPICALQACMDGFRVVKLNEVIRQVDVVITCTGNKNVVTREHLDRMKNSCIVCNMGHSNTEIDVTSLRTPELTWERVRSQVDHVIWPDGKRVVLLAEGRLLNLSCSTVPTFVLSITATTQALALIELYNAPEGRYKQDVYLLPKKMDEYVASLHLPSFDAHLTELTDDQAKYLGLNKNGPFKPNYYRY

Target	NP40-soluble protein abundance (concentration: 0.1mM)	NP40-soluble protein abundance (concentration: 0.5mM)	NP40-soluble protein abundance (concentration: 1mM)	NP40-soluble protein abundance (concentration: 2mM)	NP40-soluble protein abundance (concentration: 4mM)	NP40-soluble protein abundance (concentration: 6mM)	NP40-soluble protein abundance (concentration: 8mM)	NP40-soluble protein abundance (concentration: 10mM)
PPIF (UniProt P30405)	0.881 ± 0.08	0.902 ± 0.067	0.863 ± 0.064	0.876 ± 0.078	0.853 ± 0.091	0.868 ± 0.087	0.836 ± 0.11	0.887 ± 0.079
I3L3Y9|I3L4X7|Q13227|Q13227-2 (UniProt Q13227)	0.978 ± 0.059	0.878 ± 0.0093	1.01 ± 0.13	1.01 ± 0.072	1.02 ± 0.11	1.06 ± 0.11	1.03 ± 0.13	1.08 ± 0.14
UniProt O43865	0.969 ± 0.025	0.99 ± 0.044	0.959 ± 0.057	0.944 ± 0.025	0.914 ± 0.021	0.955 ± 0.029	0.973 ± 0.056	0.98 ± 0.047
UniProt O75170|O75170-2|O75170-3|O75170-4|O75170-5	1 ± 0.15	0.979 ± 0.059	1.03 ± 0.12	1 ± 0.043	0.973 ± 0.071	0.992 ± 0.056	0.963 ± 0.065	1.05 ± 0.075
UniProt P20339|P20339-2	0.999 ± 0.016	1.08 ± 0.04	0.875 ± 0.057	0.937 ± 0.059	0.865 ± 0.034	0.85 ± 0.024	0.82 ± 0.13	0.828 ± 0.14
J3KNV1|O60281|O60281-2 (UniProt O60281)	1.06 ± 0.041	1.05 ± 0.095	1.12 ± 0.066	1.09 ± 0.13	1.02 ± 0.051	1.04 ± 0.15	1.07 ± 0.057	1.05 ± 0.036
YARS (UniProt P54577)	0.952 ± 0.037	0.969 ± 0.029	0.92 ± 0.042	0.878 ± 0.048	0.864 ± 0.061	0.874 ± 0.048	0.872 ± 0.043	0.849 ± 0.066
P0C0S5|Q71UI9 (UniProt Q71UI9+P0C0S5)	0.898 ± 0.042	0.919 ± 0.033	1.11 ± 0.065	1.11 ± 0.06	1.12 ± 0.06	1.25 ± 0.094	1.25 ± 0.079	1.57 ± 0.18
DLAT (UniProt P10515)	1.11 ± 0.22	1.28 ± 0.39	1.47 ± 0.56	1.85 ± 0.82	2.12 ± 1.1	2.06 ± 1.1	1.98 ± 0.98	1.91 ± 0.99
UniProt O43665|O43665-2|O43665-3	0.802 ± 0.079	0.748 ± 0.035	0.872 ± 0.14	0.865 ± 0.068	0.791 ± 0.038	0.837 ± 0.034	0.79 ± 0.089	0.909 ± 0.14
UniProt P09651|P09651-2	1.03 ± 0.067	1.11 ± 0.082	1.17 ± 0.11	1.16 ± 0.065	1.16 ± 0.08	1.22 ± 0.089	1.3 ± 0.22	1.25 ± 0.16
FXR1 (UniProt P51114)	1.13 ± 0.11	1.23 ± 0.075	1.31 ± 0.042	1.54 ± 0.07	1.885 ± 0.0094	2.02 ± 0.03	2.16 ± 0.091	2.28 ± 0.13
TOMM40 (UniProt O96008)	1.01 ± 0.045	1.04 ± 0.031	0.953 ± 0.041	0.967 ± 0.018	0.946 ± 0.043	0.936 ± 0.037	0.939 ± 0.077	0.905 ± 0.061
IGFBP2 (UniProt P18065)	0.9 ± 0.042	0.884 ± 0.053	0.983 ± 0.035	0.997 ± 0.043	0.995 ± 0.028	0.934 ± 0.062	1.02 ± 0.054	1.05 ± 0.087
